Measured values from PubChem BioAssay (Tox21).
Results filed as inconclusive are left out. Activity calls are given as the source filed them. Unless noted, calls come from the whole dose curve; as a rule, active = well fitted curve in the direction sought with a large enough effect in the repeat runs; inconclusive = weak or mixed curves; inactive = no such curve, though single readings can be large; an effect the other way counts as inactive or inconclusive.

Columns and labels:
[1] = molecular target: Estrogen receptor (Homo sapiens) (UniProt P03372); test: qHTS assay to identify small molecule agonists of the estrogen receptor alpha (ER-alpha) signaling pathway in the presence of an antagonist (AID 1259383; calls by dose curve; note: top concentration of the series differs between compounds; nearly all actives have a fitted effect of over 15% in size)
Chain of Estrogen receptor (Homo sapiens) (P03372 whole entry, looked up): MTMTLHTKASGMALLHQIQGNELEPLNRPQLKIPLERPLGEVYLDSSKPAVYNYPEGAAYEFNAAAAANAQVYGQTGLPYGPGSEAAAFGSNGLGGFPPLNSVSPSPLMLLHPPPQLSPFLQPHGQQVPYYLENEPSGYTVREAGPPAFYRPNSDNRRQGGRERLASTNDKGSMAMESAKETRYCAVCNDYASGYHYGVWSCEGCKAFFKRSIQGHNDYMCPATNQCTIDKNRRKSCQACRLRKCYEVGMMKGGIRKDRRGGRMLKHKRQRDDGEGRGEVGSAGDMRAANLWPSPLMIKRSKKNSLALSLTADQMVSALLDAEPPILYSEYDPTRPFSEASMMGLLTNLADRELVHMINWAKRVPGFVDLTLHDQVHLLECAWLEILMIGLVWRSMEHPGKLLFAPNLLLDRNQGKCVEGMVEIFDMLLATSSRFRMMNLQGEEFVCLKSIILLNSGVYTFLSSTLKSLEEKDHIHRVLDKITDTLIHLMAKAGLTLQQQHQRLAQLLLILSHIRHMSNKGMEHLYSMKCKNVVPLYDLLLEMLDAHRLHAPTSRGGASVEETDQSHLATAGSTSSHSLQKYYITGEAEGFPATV
Procedure, shortened: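 Using VM7Luc4E2 cells seeded 24hr before treatment, antagonist ICI-182,780 (10.0nM final) was added, followed by compounds at 15 concentrations. Plates incubated 22hr; ONE-Glo luminescence quantified reporter activity.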

[2] = qHTS assay to identify small molecule agonists or antagonists of the thyroid stimulating hormone receptor (TSHR) signaling pathway - wild type cell line counter screen (AID 1259384; calls by dose curve)
Procedure, shortened: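 Wild-type HEK293 cells were plated 18 h at 37 C/5% CO2, pin-dosed with compound plus Ro20-1724 medium, held 30 min at room temperature, then given cAMP-d2 and anti-cAMP-cryptate; fluorescence was read after 1 h. Fifteen concentrations, triplicate.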

[3] = molecular target: Thyrotropin receptor (Homo sapiens) (UniProt P16473); test: qHTS assay to identify small molecule antagonists of the thyroid stimulating hormone receptor (TSHR) signaling pathway (AID 1259385; calls by dose curve; note: nearly all actives have a fitted effect of over 20% in size)
Chain of Thyrotropin receptor (Homo sapiens) (P16473 whole entry, looked up): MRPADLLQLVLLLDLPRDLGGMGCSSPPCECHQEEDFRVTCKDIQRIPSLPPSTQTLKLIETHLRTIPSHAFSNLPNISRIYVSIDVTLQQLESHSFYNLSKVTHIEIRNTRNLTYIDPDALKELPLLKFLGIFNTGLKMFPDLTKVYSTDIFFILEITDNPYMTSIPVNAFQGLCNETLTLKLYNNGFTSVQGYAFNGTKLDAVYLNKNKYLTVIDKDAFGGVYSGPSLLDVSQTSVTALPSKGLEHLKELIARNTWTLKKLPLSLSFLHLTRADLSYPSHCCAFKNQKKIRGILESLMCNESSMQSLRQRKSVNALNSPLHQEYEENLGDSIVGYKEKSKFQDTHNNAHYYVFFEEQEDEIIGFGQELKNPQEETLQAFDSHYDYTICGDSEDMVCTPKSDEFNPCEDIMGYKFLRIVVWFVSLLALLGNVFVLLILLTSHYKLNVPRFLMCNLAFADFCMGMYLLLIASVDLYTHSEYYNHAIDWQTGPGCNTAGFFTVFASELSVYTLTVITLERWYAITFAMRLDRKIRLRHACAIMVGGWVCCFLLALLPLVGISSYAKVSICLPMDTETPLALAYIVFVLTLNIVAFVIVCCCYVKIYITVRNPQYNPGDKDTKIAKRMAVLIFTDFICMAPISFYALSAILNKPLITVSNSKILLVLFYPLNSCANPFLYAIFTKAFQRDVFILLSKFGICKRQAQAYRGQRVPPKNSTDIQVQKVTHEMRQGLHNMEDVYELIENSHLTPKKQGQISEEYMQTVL
Procedure, shortened: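 TSHR-HEK293 cells were plated and held 18 h at 37C/5% CO2, then given compound plus Ro20-1724 and stimulated with TSH at 1.5 ng/mL final. After 30 min at room temperature, cAMP was detected with cAMP-d2/anti-cAMP-cryptate (1 h) by fluorescence.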

[4] = qHTS assay to identify small molecule agonists of the estrogen receptor alpha (ER-alpha) signaling pathway in the presence of an antagonist - cell viability counter screen (AID 1259386);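 note: series mostly up to about 92 µM; cells exposed to compounds for 22 h at 37 °C before the viability read; nearly all actives have a fitted effect of over 30% in size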
Procedure, shortened: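 ICI-182,780 at 10.0nM final accompanies the compound titration (15 concentrations, 22hr, 37C) on VM7Luc4E2 cells. The CellTiter-Fluor fluorescence readout runs in the same wells as the luciferase assay.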

[5] = molecular target: Progesterone receptor (Homo sapiens) (UniProt P06401); test: qHTS assay to identify small molecule agonists of the progesterone receptor (PR) signaling pathway (AID 1346784; calls by dose curve; note: nearly all actives have a fitted effect of over 30% in size)
Chain of Progesterone receptor (Homo sapiens) (P06401 whole entry, looked up): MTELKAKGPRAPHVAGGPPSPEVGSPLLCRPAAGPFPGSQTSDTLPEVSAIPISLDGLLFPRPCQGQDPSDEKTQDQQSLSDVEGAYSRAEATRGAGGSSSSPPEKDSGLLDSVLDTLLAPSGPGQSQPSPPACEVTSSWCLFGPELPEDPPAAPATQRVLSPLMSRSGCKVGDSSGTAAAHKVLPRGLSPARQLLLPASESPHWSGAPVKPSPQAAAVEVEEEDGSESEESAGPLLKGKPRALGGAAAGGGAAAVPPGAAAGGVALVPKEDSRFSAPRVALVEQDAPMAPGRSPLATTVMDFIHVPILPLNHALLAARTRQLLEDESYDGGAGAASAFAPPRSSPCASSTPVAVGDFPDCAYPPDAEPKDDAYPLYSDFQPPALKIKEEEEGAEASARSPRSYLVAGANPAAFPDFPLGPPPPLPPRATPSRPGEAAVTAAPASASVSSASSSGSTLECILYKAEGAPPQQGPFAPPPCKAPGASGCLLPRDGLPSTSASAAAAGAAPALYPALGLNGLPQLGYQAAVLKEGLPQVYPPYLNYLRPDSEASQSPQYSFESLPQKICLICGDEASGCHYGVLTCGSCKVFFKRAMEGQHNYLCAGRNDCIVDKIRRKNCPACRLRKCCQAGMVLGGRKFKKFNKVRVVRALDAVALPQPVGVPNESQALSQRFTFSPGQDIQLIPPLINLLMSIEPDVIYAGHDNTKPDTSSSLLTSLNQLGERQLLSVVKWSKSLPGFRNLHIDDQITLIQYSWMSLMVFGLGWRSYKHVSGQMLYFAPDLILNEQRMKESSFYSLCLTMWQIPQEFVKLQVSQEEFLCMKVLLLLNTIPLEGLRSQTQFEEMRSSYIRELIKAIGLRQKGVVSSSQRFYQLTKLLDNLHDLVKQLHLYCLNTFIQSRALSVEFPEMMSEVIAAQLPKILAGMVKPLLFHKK
Procedure, shortened: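 Reporter assay, GripTite PR-UAS-bla HEK 293T cells: 16 hr exposure to DMSO-dissolved compounds at 37C, 5% CO2, in steroid-depleted (2% charcoal-stripped FBS) medium; beta-lactamase measured by FRET fluorescence.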

[6] = molecular target: Progesterone receptor (Homo sapiens) (UniProt P06401); test: qHTS assay to identify small molecule antagonists of the progesterone receptor (PR) signaling pathway (AID 1346795; active = well fitted inhibition curve with a large enough effect in the signal ratio in the repeat runs, not every such curve was filed as active; the % refers to the signal ratio)
Procedure, shortened: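 Stimulus R5020 at 1 nM final; cells HEK293T PR-UAS-bla; medium with 2% charcoal-stripped FBS; compound exposure 16 hr at 37C, 5% CO2; detection by FRET beta-lactamase substrate, 2 hr, room temperature.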

[7] = qHTS assay to identify small molecule antagonists of the progesterone receptor (PR) signaling pathway - cell viability counter screen (AID 1346798); note: series mostly up to about 92 µM; nearly all actives have a fitted effect of over 50% in size
Procedure, shortened: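 In the same plates used for the beta-lactamase readout, cell viability of compound- and R5020-treated PR-UAS-bla HEK293T cells (16 hr, 37C) was assessed by CellTiter-Glo luminescence.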

[8] = qHTS assay to identify small molecule agonists of the progesterone receptor (PR) signaling pathway - cell viability counter screen (AID 1346799; calls by dose curve; note: nearly all actives have a fitted effect of over 45% in size)
Procedure, shortened: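 Multiplexed viability read: CellTiter-Glo luminescence, 30 min RT, following LiveBLAzer FRET measurement on PR-UAS-bla HEK293T cells exposed to compounds 16 hr.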

[9] = qHTS assay to identify small molecule antagonists of the TGF-beta/Smad signaling pathway - cell viability counter screen (AID 1346824); note: nearly all actives have a fitted effect of over 50% in size
Procedure, shortened: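 SBE-bla HEK 293T cells were plated overnight at 37 C, then given compounds in DMSO plus TGF-beta1 (added as 0.25 ng/mL solution) for 5 hr. After the bla read, CellTiter-Glo was added to the same wells and luminescence read after 30 min at room temperature.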

[10] = qHTS assay to identify small molecule agonists of the TGF-beta/Smad signaling pathway - cell viability counter screen (AID 1346829); note: top concentration of the series differs between compounds; nearly all actives have a fitted effect of over 45% in size
Procedure, shortened: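 Cytotoxicity counter screen: CellTiter-Glo luminescence (30 min, room temperature) measured in the SBE-bla HEK 293T reporter wells after 5 hr compound treatment at 37 C and the 2 hr substrate step.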

[11] = qHTS assay to identify small molecule agonists of the TGF-beta/Smad signaling pathway (AID 1346859; active = well fitted activation curve with a large enough effect in the signal ratio in the repeat runs, not every such curve was filed as active; the % refers to the signal ratio; note: series mostly up to about 77 µM)
Procedure, shortened: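 Screening used HEK 293T SBE-bla cells at 4,000/well. Test agents: 5 hr, 37 C. Detection: FRET substrate, 2 hr RT, then excitation 405 nm with emissions at 460 and 530 nm.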

[12] = Human pregnane X receptor (PXR) small molecule agonists, qHTS cell viability counter screen (AID 1346977); note: nearly all actives have a fitted effect of over 50% in size
Procedure, shortened: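 In each well, the PXR reporter HepG2 line was checked for viability: CellTiter-Fluor reagent added 23hr post-dosing, fluorescence read after 1hr incubation at 37C.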

[13] = Caspase-3/7 induction in HepG2 cells by small molecules, qHTS assay (AID 1346978); note: nearly all actives have a fitted effect of over 15% in size
Procedure, shortened: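 Wild-type HepG2 cells (2,000/well) were settled 5 h at 37 C, 5% CO2, then exposed to compounds in DMSO for 17 h. Caspase-3/7 activity was read by luminescence 30 min after adding Caspase-Glo 3/7 reagent at room temperature.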

[14] = Caspase-3/7 induction in CHO-K1 cells by small molecules, qHTS cell viability counter screen (AID 1346979); note: nearly all actives have a fitted effect of over 35% in size
Procedure, shortened: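 Following a 5hr settling period, CHO-K1 cells at 1,500 per well received DMSO-dissolved compounds. Cell viability was quantified 16hr later by CellTiter-Fluor fluorescence, measured after 1hr with reagent at 37C.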

[15] = Caspase-3/7 induction in CHO-K1 cells by small molecules, qHTS assay (AID 1346980); note: nearly all actives have a fitted effect of over 15% in size
Procedure, shortened: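 Wild-type cells were seeded at 1,500 per well and settled 5 hr at 37 C, 5% CO2, then exposed to DMSO-dissolved compounds for 17 hr. Caspase-Glo 3/7 reagent was added, and luminescence was read after 30min at room temperature.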

[16] = Caspase-3/7 induction in HepG2 cells by small molecules, qHTS cell viability counter screen (AID 1346981); note: series mostly up to about 92 µM; nearly all actives have a fitted effect of over 30% in size
Procedure, shortened: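 Multiplexed with the caspase-3/7 assay: HepG2 cells, 16 hr compound treatment, CellTiter-Fluor viability detection by fluorescence.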

[17] = molecular target: Nuclear receptor subfamily 1 group I member 2 (Homo sapiens) (UniProt O75469); test: Human pregnane X receptor (PXR) small molecule agonists, qHTS assay (AID 1346982); note: nearly all actives have a fitted effect of over 35% in size
Chain of Nuclear receptor subfamily 1 group I member 2 (Homo sapiens) (O75469 whole entry, looked up): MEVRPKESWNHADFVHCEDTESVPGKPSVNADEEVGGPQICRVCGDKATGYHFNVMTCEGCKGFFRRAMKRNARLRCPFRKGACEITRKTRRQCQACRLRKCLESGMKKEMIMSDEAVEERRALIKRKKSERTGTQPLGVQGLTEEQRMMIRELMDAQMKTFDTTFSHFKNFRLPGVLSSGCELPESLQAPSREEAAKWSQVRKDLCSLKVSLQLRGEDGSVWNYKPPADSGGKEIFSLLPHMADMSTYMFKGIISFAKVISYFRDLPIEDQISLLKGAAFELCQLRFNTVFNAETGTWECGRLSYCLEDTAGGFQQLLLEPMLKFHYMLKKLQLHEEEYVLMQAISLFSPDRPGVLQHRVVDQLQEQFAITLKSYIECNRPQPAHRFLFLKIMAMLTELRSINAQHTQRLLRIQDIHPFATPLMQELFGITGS
Procedure, shortened: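 We seeded PXR-Luc HepG2 cells in assay medium containing 5% charcoal-stripped FBS, added compounds 5 hr later, incubated 24 hr, and read luminescence with ONE-Glo reagent.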

[18] = molecular target: Nuclear receptor subfamily 1 group I member 2 (Rattus norvegicus) (UniProt Q9R1A7); test: Rat pregnane X receptor (rPXR) activation by small molecules, qHTS assay (AID 1346983); details: rPXR luciferase reporter cells, One-Glo luminescence, 24 h; max activation: hits give high values; note: nearly all actives have a fitted effect of over 20% in size
Chain of Nuclear receptor subfamily 1 group I member 2 (Rattus norvegicus) (Q9R1A7 whole entry, looked up): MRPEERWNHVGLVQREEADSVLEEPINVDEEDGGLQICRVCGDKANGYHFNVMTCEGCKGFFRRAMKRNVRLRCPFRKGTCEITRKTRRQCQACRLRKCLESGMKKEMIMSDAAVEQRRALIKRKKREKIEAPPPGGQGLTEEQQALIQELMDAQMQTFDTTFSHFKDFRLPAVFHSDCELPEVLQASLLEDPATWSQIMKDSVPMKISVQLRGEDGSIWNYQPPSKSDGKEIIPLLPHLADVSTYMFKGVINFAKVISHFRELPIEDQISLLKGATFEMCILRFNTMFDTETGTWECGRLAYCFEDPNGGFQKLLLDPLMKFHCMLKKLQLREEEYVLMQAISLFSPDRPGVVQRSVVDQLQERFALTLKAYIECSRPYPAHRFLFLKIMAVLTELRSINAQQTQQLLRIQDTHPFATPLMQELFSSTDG
Procedure, shortened: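 Cell-based rPXR luciferase reporter assay, 2,000 cells per well, rested 5hr at 37 C before compound addition in DMSO, then 24 hr at 37 C. One-Glo reagent was added and luminescence read after 30 min at room temperature.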

[19] = molecular target: Thyrotropin-releasing hormone receptor (Homo sapiens) (UniProt P34981); test: qHTS assay to identify small molecule antagonists of the thyrotropin-releasing hormone receptor (TRHR) signaling pathway (AID 1346877; active = well fitted inhibition curve with a large enough effect in the repeat runs, not every such curve was filed as active; note: series mostly up to about 51 µM)
Chain of Thyrotropin-releasing hormone receptor (Homo sapiens) (P34981 whole entry, looked up): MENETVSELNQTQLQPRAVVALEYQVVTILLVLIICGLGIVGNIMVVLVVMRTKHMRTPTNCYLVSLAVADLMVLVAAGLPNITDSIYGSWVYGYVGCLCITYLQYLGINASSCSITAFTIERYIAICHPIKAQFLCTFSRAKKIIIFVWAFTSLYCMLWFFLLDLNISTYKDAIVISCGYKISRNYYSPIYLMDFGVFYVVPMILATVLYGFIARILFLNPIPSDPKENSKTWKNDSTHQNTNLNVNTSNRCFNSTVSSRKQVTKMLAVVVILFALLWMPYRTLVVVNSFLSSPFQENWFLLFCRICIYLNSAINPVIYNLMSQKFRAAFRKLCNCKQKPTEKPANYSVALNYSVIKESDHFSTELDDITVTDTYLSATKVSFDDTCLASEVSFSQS
Procedure, shortened: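 Screening used HEK293 cells engineered with TRHR, with a brief 5 min room-temperature compound exposure preceding addition of TRH to 1 nM. The read-out was kinetic calcium-dye fluorescence, concentration-response from 15 doses in triplicate.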

[20] = molecular target: Thyrotropin-releasing hormone receptor (Homo sapiens) (UniProt P34981); test: qHTS assay to identify small molecule agonists of the thyrotropin-releasing hormone receptor (TRHR) signaling pathway (AID 1346891; calls by dose curve; note: series mostly up to about 58 µM)
Procedure, shortened: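 Readout was intracellular calcium fluorescence in TRHR-Hek293 cells. Cells were incubated 18 h, dye-loaded 2 h at 37 °C, and treated with compound in agonist mode.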
% is set by controls: 0 for no effect and ±100 for the full control effect.

COCC(=O)Nc1c(I)c(C(=O)NCC(O)CO)c(I)c(C(=O)N(C)CC(O)CO)c1I (stereo not given)
inactive: outcome [1] | outcome [2] | outcome [3] | Potency [4] | Potency [5] | Potency [6] | Potency [7] | Potency [8] | outcome [9] | outcome [10] | outcome [11] | Potency [12] | outcome [13] | Potency [14] | outcome [15] | Potency [16] | Potency [17] | max activation [18] -3.61%

CC(=O)c1ccc(OCC(=O)N2CCCCC2)cc1
inactive: outcome [1] | outcome [2] | outcome [3] | Potency [4] | Potency [5] | Potency [6] | Potency [8] | outcome [9] | outcome [10] | outcome [11] | outcome [19] | outcome [20] | Potency [12] | outcome [13] | Potency [14] | outcome [15] | Potency [16]

CC(=O)OC[C@H]1O[C@@H](OC(C)=O)[C@H](OC(C)=O)[C@@H]1OC(C)=O
inactive: outcome [1] | outcome [2] | outcome [3] | Potency [4] | Potency [5] | Potency [6] | Potency [7] | Potency [8] | outcome [9] | outcome [10] | outcome [19] | outcome [20] | Potency [12] | outcome [13] | Potency [14] | outcome [15] | Potency [16] | Potency [17]

CCN(Cc1cccc(S(=O)(=O)O)c1)c1ccccc1
inactive: outcome [1] | outcome [2] | outcome [3] | Potency [5] | Potency [6] | Potency [8] | outcome [9] | outcome [10] | outcome [11] | outcome [19] | outcome [20] | Potency [12] | outcome [13] | Potency [14] | outcome [15] | Potency [16] | Potency [17]

CN(C)CCOCCN(C)CCO
inactive: outcome [1] | outcome [2] | outcome [3] | Potency [4] | Potency [5] | Potency [6] | Potency [8] | outcome [9] | outcome [10] | outcome [19] | outcome [20] | Potency [12] | outcome [13] | Potency [14] | outcome [15] | Potency [16] | Potency [17]

CC(=O)/C=C/c1ccco1
inactive: outcome [1] | outcome [2] | Potency [4] | Potency [5] | Potency [6] | Potency [7] | Potency [8] | outcome [9] | outcome [10] | outcome [11] | outcome [19] | outcome [20] | Potency [12] | outcome [13] | Potency [14] | outcome [15] | Potency [16] | Potency [17]
